In all, about 5,500 compounds went through this assay and about 2,000 (36%) were called active. Roughly 18% stayed inconclusive and do not appear here. Cut-off read from the data, not from the text of the source: active = normalized growth mostly below about 0.91 (no sharp cut-off); inconclusive = no clear call, values can overlap the other calls; inactive = mostly above about 0.92. This is one part of the list.
Experiment: chemical genetic growth profiling, strain panel (AID 1159580);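 note: tested at 20 µM; growth read once vehicle control cultures reached saturation at 30 °C; 1 = growth at the plate median or of vehicle wells; lower values mean less growth of the strain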
Settings: growth OD
[1] = S. cerevisiae deletion strains, locus YHR030C, strain SLT2, stronger effect = lower value
[2] = S. cerevisiae deletion strains, locus YJL187C, strain SWE1, stronger effect = lower value
[3] = S. cerevisiae deletion strains, locus YAL013W, strain DEP1, stronger effect = lower value
[4] = S. cerevisiae deletion strains, locus YDR150W, strain NUM1, stronger effect = lower value
[5] = S. cerevisiae deletion strains, locus YJR075W, strain HOC1, stronger effect = lower value
[6] = S. cerevisiae deletion strains, locus YMR307W, strain GAS1, stronger effect = lower value
[7] = S. cerevisiae deletion strains, locus YNL128W, strain TEP1, stronger effect = lower value
[8] = S. cerevisiae deletion strains, locus YNL153C, strain GIM3, stronger effect = lower value

Measured: normalized growth

COC(=O)Nc1nc2ccc(S(=O)c3ccccc3)cc2[nH]1 (centres undefined)
inactive: S. cerevisiae deletion strains, locus YAL021C, strain ccr4, stronger effect = lower value 1.01 | S. cerevisiae deletion strains, locus YAL026C, strain drs2, stronger effect = lower value 0.986 | S. cerevisiae deletion strains, locus YAL030W, strain snc1, stronger effect = lower value 0.997 | S. cerevisiae deletion strains, locus YBL061C, strain skt5, stronger effect = lower value 0.995 | S. cerevisiae deletion strains, locus YBR009C, strain hhf1, stronger effect = lower value 0.999 | S. cerevisiae deletion strains, locus YBR023C, strain chs3, stronger effect = lower value 0.993 | S. cerevisiae deletion strains, locus YBR171W, strain sec66, stronger effect = lower value 0.971 | S. cerevisiae deletion strains, locus YBR231C, strain swc5, stronger effect = lower value 0.993 | S. cerevisiae deletion strains, locus YBR279W, strain paf1, stronger effect = lower value 0.994 | S. cerevisiae deletion strains, locus YCL011C, strain gbp2, stronger effect = lower value 1.01 | S. cerevisiae deletion strains, locus YCL016C, strain dcc1, stronger effect = lower value 1.01 | S. cerevisiae deletion strains, locus YCL061C, strain MRC1, stronger effect = lower value 0.994 | S. cerevisiae deletion strains, locus YCL069W, strain vba3, stronger effect = lower value 0.988 | S. cerevisiae deletion strains, locus YCR088W, strain abp1, stronger effect = lower value 0.998 | S. cerevisiae deletion strains, locus YDL005C, strain med2, stronger effect = lower value 0.994 | S. cerevisiae deletion strains, locus YDL040C, strain nat1, stronger effect = lower value 1 | S. cerevisiae deletion strains, locus YDR001C, strain nth1, stronger effect = lower value 0.983 | S. cerevisiae deletion strains, locus YDR069C, strain doa4, stronger effect = lower value 0.99 | S. cerevisiae deletion strains, locus YDR137W, strain rgp1, stronger effect = lower value 0.996 | S. cerevisiae deletion strains, locus YDR159W, strain sac3, stronger effect = lower value 0.966 | S. cerevisiae deletion strains, locus YDR195W, strain ref2 0.969 | S. cerevisiae deletion strains, locus YDR297W, strain sur2, stronger effect = lower value 0.997 | S. cerevisiae deletion strains, locus YDR334W, strain swr1, stronger effect = lower value 0.983 | S. cerevisiae deletion strains, locus YDR335W, strain msn5, stronger effect = lower value 0.973 | S. cerevisiae deletion strains, locus YDR392W, strain spt3, stronger effect = lower value 1 | S. cerevisiae deletion strains, locus YEL003W, strain gim4, stronger effect = lower value 0.962 | S. cerevisiae deletion strains, locus YEL037C, strain rad23, stronger effect = lower value 0.993 | S. cerevisiae deletion strains, locus YEL061C, strain CIN8 (second series), stronger effect = lower value 0.983 | S. cerevisiae deletion strains, locus YER015W, strain faa2, stronger effect = lower value 0.995 | S. cerevisiae deletion strains, locus YER016W, strain bim1, stronger effect = lower value 0.986 | S. cerevisiae deletion strains, locus YER111C, strain swi4, stronger effect = lower value 0.986 | S. cerevisiae deletion strains, locus YER155C, strain BEM2 (second series), stronger effect = lower value 0.953 | S. cerevisiae deletion strains, locus YFR010W, strain ubp6, stronger effect = lower value 0.988 | S. cerevisiae deletion strains, locus YGL167C, strain pmr1, stronger effect = lower value 0.984 | S. cerevisiae deletion strains, locus YGL173C, strain kem1, stronger effect = lower value 0.991 | S. cerevisiae deletion strains, locus YGL227W, strain vid30, stronger effect = lower value 0.986 | S. cerevisiae deletion strains, locus YGL240W, strain doc1, stronger effect = lower value 0.967 | S. cerevisiae deletion strains, locus YGL253W, strain hxk2, stronger effect = lower value 0.998 | S. cerevisiae deletion strains, locus YHR013C, strain ard1, stronger effect = lower value 1.02 | S. cerevisiae deletion strains, locus YHR027C, strain rpn1, stronger effect = lower value 0.989 | [1] 1.03 | S. cerevisiae deletion strains, locus YHR079C, strain IRE1, stronger effect = lower value 1.02 | S. cerevisiae deletion strains, locus YHR142W, strain chs7, stronger effect = lower value 0.994 | S. cerevisiae deletion strains, locus YJL092W, strain hpr5, stronger effect = lower value 0.984 | S. cerevisiae deletion strains, locus YJL095W, strain BCK1 (second series), stronger effect = lower value 1 | S. cerevisiae deletion strains, locus YJL095W, strain BCK1, stronger effect = lower value 0.972 | S. cerevisiae deletion strains, locus YJL115W, strain asf1, stronger effect = lower value 0.985 | S. cerevisiae deletion strains, locus YJL129C, strain trk1, stronger effect = lower value 0.981 | S. cerevisiae deletion strains, locus YJL154C, strain vps35, stronger effect = lower value 0.987 | S. cerevisiae deletion strains, locus YJL164C, strain tpk1, stronger effect = lower value 1.01 | S. cerevisiae deletion strains, locus YJL166W, strain qcr8, stronger effect = lower value 0.975 | [2] 0.984 | S. cerevisiae deletion strains, locus YJR066W, strain TOR1, stronger effect = lower value 0.975 | S. cerevisiae deletion strains, locus YKL160W, strain elf1, stronger effect = lower value 0.99 | S. cerevisiae deletion strains, locus YKR026C, strain gcn3, stronger effect = lower value 0.979 | S. cerevisiae deletion strains, locus YKR091W, strain srl3, stronger effect = lower value 1 | S. cerevisiae deletion strains, locus YLL001W, strain dnm1, stronger effect = lower value 0.976 | S. cerevisiae deletion strains, locus YLL026W, stronger effect = lower value 1 | S. cerevisiae deletion strains, locus YLL041C, strain sdh2, stronger effect = lower value 0.99 | S. cerevisiae deletion strains, locus YLR027C, strain aat2, stronger effect = lower value 0.989 | S. cerevisiae deletion strains, locus YLR113W, strain HOG1, stronger effect = lower value 0.982 | S. cerevisiae deletion strains, locus YLR221C, strain rsa3, stronger effect = lower value 1.01 | S. cerevisiae deletion strains, locus YLR258W, strain gsy2, stronger effect = lower value 0.984 | S. cerevisiae deletion strains, locus YLR262C, strain YPT6 (second series), stronger effect = lower value 0.987 | S. cerevisiae deletion strains, locus YLR320W, strain mms22, stronger effect = lower value 1 | S. cerevisiae deletion strains, locus YLR342W, strain FKS1, stronger effect = lower value 0.991 | S. cerevisiae deletion strains, locus YLR357W, strain rsc2, stronger effect = lower value 0.993 | S. cerevisiae deletion strains, locus YLR370C, strain arc18, stronger effect = lower value 0.998 | S. cerevisiae deletion strains, locus YLR384C, strain iki3, stronger effect = lower value 0.986 | S. cerevisiae deletion strains, locus YML120C, strain ndi1, stronger effect = lower value 0.998 | S. cerevisiae deletion strains, locus YMR058W, strain fet3, stronger effect = lower value 0.993 | S. cerevisiae deletion strains, locus YMR125W, strain sto1, stronger effect = lower value 0.982 | S. cerevisiae deletion strains, locus YMR129W, stronger effect = lower value 0.99 | S. cerevisiae deletion strains, locus YMR205C, strain PFK2, stronger effect = lower value 0.982 | S. cerevisiae deletion strains, locus YMR231W, strain pep5, stronger effect = lower value 0.98 | S. cerevisiae deletion strains, locus YNL071W, strain lat1, stronger effect = lower value 0.994 | S. cerevisiae deletion strains, locus YNL183C, strain NPR1, stronger effect = lower value 0.971 | S. cerevisiae deletion strains, locus YNL209W, strain ssb2, stronger effect = lower value 1.01 | S. cerevisiae deletion strains, locus YNL248C, strain rpa49, stronger effect = lower value 1.01 | S. cerevisiae deletion strains, locus YNL322C, strain KRE1 (second series), stronger effect = lower value 0.998 | S. cerevisiae deletion strains, locus YNR049C, strain mso1, stronger effect = lower value 0.977 | S. cerevisiae deletion strains, locus YOR001W, strain rrp6, stronger effect = lower value 0.982 | S. cerevisiae deletion strains, locus YOR070C, strain gyp1, stronger effect = lower value 0.999 | S. cerevisiae deletion strains, locus YOR080W, strain dia2, stronger effect = lower value 0.974 | S. cerevisiae deletion strains, locus YOR083W, strain WHI5, stronger effect = lower value 0.991 | S. cerevisiae deletion strains, locus YOR106W, strain vam3, stronger effect = lower value 1 | S. cerevisiae deletion strains, locus YOR231W, strain MKK1, stronger effect = lower value 1 | S. cerevisiae deletion strains, locus YOR265W, strain rbl2, stronger effect = lower value 0.992 | S. cerevisiae deletion strains, locus YOR270C, strain vph1, stronger effect = lower value 1 | S. cerevisiae deletion strains, locus YOR290C, strain snf2, stronger effect = lower value 1.01 | S. cerevisiae deletion strains, locus YPL051W, strain arl3, stronger effect = lower value 0.993 | S. cerevisiae deletion strains, locus YPL078C, strain atp4, stronger effect = lower value 0.963 | S. cerevisiae deletion strains, locus YPL106C, strain sse1, stronger effect = lower value 0.99 | S. cerevisiae deletion strains, locus YPL240C, strain hsp82, stronger effect = lower value 1 | S. cerevisiae deletion strains, locus YPL256C, strain CLN2, stronger effect = lower value 1.01

COC(=O)c1cccc(NC(=O)CC2C(=O)NCCN2C(=O)c2cccs2)c1 (centres undefined)
inactive: [3] 1.02 | S. cerevisiae deletion strains, locus YBR229C, strain ROT2, stronger effect = lower value 1.02 | S. cerevisiae deletion strains, locus YDL101C, strain DUN1, stronger effect = lower value 1 | S. cerevisiae deletion strains, locus YDL134C, strain PPH21, stronger effect = lower value 1.04 | [4] 0.982 | S. cerevisiae deletion strains, locus YEL061C, strain CIN8, stronger effect = lower value 1.01 | S. cerevisiae deletion strains, locus YGR078C, strain PAC10, stronger effect = lower value 1.01 | [1] 1.07 | S. cerevisiae deletion strains, locus YHR087W, strain rtc3, stronger effect = lower value 0.987 | [2] 0.989 | S. cerevisiae deletion strains, locus YJR043C, strain POL32, stronger effect = lower value 1.02 | [5] 1.01 | S. cerevisiae deletion strains, locus YLR039C, strain RIC1, stronger effect = lower value 1.02 | S. cerevisiae deletion strains, locus YLR058C, strain SHM2 (second series), stronger effect = lower value 0.996 | S. cerevisiae deletion strains, locus YLR085C, strain ARP6, stronger effect = lower value 0.997 | S. cerevisiae deletion strains, locus YLR262C, strain YPT6, stronger effect = lower value 1.08 | S. cerevisiae deletion strains, locus YML094W, strain GIM5, stronger effect = lower value 0.993 | S. cerevisiae deletion strains, locus YMR219W, strain ESC1, stronger effect = lower value 1.01 | S. cerevisiae deletion strains, locus YMR263W, strain SAP30, stronger effect = lower value 0.958 | [6] 1.01 | [7] 1.01 | [8] 1.01 | S. cerevisiae deletion strains, locus YNL298W, strain CLA4 (second series), stronger effect = lower value 1.04 | S. cerevisiae deletion strains, locus YNL322C, strain KRE1, stronger effect = lower value 1 | S. cerevisiae deletion strains, locus YNR030W, strain Alg12, stronger effect = lower value 1.03 | S. cerevisiae deletion strains, locus YPL055C, strain LGE1, stronger effect = lower value 0.941 | S. cerevisiae deletion strains, locus YPL241C, strain CIN2, stronger effect = lower value 1.01 | S. cerevisiae deletion strains, locus YPR135W, strain CTF4, stronger effect = lower value 1.1 | S. cerevisiae strains, strain wild type, stronger effect = lower value 1.02

COC(=O)Nc1nc2ccc(C(=O)c3cccs3)cc2[nH]1
inactive: [3] 1.03 | S. cerevisiae deletion strains, locus YCL061C, strain MRC1 (second series), stronger effect = lower value 1.01 | [4] 0.994 | S. cerevisiae deletion strains, locus YDR363W, strain ESC2, stronger effect = lower value 1.03 | S. cerevisiae deletion strains, locus YER002W, strain NOP16, stronger effect = lower value 1.01 | S. cerevisiae deletion strains, locus YGR229C, strain SMI1, stronger effect = lower value 1.03 | [5] 1.04 | [6] 1.01
active: S. cerevisiae deletion strains, locus YAL040C, strain CLN3, stronger effect = lower value 0.635 | [7] 0.73 | [8] 0.124 | S. cerevisiae deletion strains, locus YNL175C, strain NOP13, stronger effect = lower value 0.715 | S. cerevisiae deletion strains, locus YNL197C, strain WHI3, stronger effect = lower value 0.429 | S. cerevisiae deletion strains, locus YNL224C, strain SQS1, stronger effect = lower value 0.605 | S. cerevisiae deletion strains, locus YOR083W, strain WHI5 (second series), stronger effect = lower value 0.442
